Test results published in PubChem BioAssay (Tox21).
Results filed as inconclusive are left out. The source made the active and inactive calls. Unless noted, calls come from the whole dose curve; as a rule, active = well fitted curve in the direction sought with a large enough effect in the repeat runs; inconclusive = weak or mixed curves; inactive = no such curve, though single readings can be large; an effect the other way counts as inactive or inconclusive.

Experiments:
[1] = qHTS assay to identify small molecule agonists of the hypoxia (HIF-1) signaling pathway (AID 1224846; active = well fitted activation curve with a large enough effect in the signal ratio in the repeat runs, not every such curve was filed as active; the % refers to the signal ratio)
Method in brief: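 Compounds from the Tox21 10K library, dissolved in DMSO, are tested for induction of a hypoxia response element–controlled beta-lactamase reporter in ME-180 cells. Exposure lasts 17 hrs at 37C after a 5 hr settling period, followed by CCF4-AM FRET substrate.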

[2] = qHTS assay to identify small molecule agonists of H2AX - cell viability counter screen (AID 1224847; calls by dose curve; note: nearly all actives have a fitted effect of over 30% in size; note: potency is the fitted concentration of half-maximal effect)
Method in brief: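 Viability of CHO-K1 (wild type) cells after 3 hr compound exposure was measured by CellTiter-Glo luminescence.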

[3] = qHTS assay to identify small molecule antagonists of the estrogen related receptor (ERR) signaling pathway from Tox21 library (AID 1224848); note: nearly all actives have a fitted effect of over 50% in size; note: potency is the fitted concentration of half-maximal effect
Method in brief: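 Compounds dissolved in DMSO are pin-transferred onto ERR reporter cells (2,000 per well) that have settled for 6 h at 37 C. Plates then incubate 18 h at 37 C before ONE-Glo luciferase reagent and a luminescence read 30 min later.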

[4] = qHTS assay to identify small molecule agonists of the estrogen related receptor (ERR) signaling pathway from Tox21 library (AID 1224849; calls by dose curve; note: nearly all actives have a fitted effect of over 15% in size); settings: ERR reporter cell line, ONE-Glo luciferase, 18 h; at 92.4 µM (top of the series) unless noted
Method in brief: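 Cells carrying the ERR reporter were plated and allowed to settle for 6 h, exposed to library compounds for 18 h at 37 C, then lysed with ONE-Glo and luminescence measured.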

[5] = qHTS RealTime-Glo MT Cell Viability Assay in HepG2 cells - 24 hour (AID 1224867); note: nearly all actives have a fitted effect of over 50% in size
Method in brief: (§1)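 qHTS, HepG2, 600 cells/well, RealTime-Glo (NanoLuc + prosubstrate) added with cells; 5 h preincubation; DMSO compound addition; 37 C; luminescence at 0/8/16/24/32/40 h.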

[6] = qHTS RealTime-Glo MT Cell Viability Assay in HEK293 cells - 32 hour (AID 1224868); note: nearly all actives have a fitted effect of over 50% in size; note: potency is the fitted concentration of half-maximal effect
Method in brief: (§2)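 Assay medium contained NanoLuc luciferase plus cell-permeant prosubstrate, added with HEK293 cells at 600 cells/well. After 5 h at 37 C/5% CO2 compounds were added; plates stayed at 37 C for 40 h with serial luminescence reads.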

[7] = A CellTox Green Cytotoxicity Assay to monitor cytotoxicity in HEK293 cells - 0 hour (AID 1224869); note: nearly all actives have a fitted effect of over 50% in size
Method in brief: (§3)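 Cells (HEK293, 600/well) and dye reagent are dispensed together. After 5 h at 37 C, 23 nL compound is pinned in. Plates stay at 37 C for 40 h with fluorescence read at 0h, 8h, 16h, 24h, 32h and 40h.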

[8] = A CellTox Green Cytotoxicity Assay to monitor cytotoxicity in HEK293 cells - 40 hour (AID 1224871); note: nearly all actives have a fitted effect of over 45% in size
Method in brief: as §3

[9] = qHTS RealTime-Glo MT Cell Viability Assay in HEK293 cells - 16 hour (AID 1224872)
Method in brief: as §2

[10] = qHTS RealTime-Glo MT Cell Viability Assay in HepG2 cells - 8 hour (AID 1224873); note: nearly all actives have a fitted effect of over 55% in size
Method in brief: (§4)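 HepG2 cells (600/well) mixed with RealTime-Glo MT reagent, settled 5 h at 37 C/5% CO2 before compound addition. Nonlytic NanoLuc luminescence from viable-cell prosubstrate reduction read repeatedly during 40 h treatment at 37 C.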

[11] = A CellTox Green Cytotoxicity Assay to monitor cytotoxicity in HEK293 cells - 24 hour (AID 1224875); note: nearly all actives have a fitted effect of over 45% in size
Method in brief: as §3

[12] = qHTS RealTime-Glo MT Cell Viability Assay in HepG2 cells - 32 hour (AID 1224877); note: nearly all actives have a fitted effect of over 55% in size
Method in brief: as §1

[13] = qHTS RealTime-Glo MT Cell Viability Assay in HepG2 cells - 40 hour (AID 1224870); note: nearly all actives have a fitted effect of over 50% in size
Method in brief: as §4

[14] = qHTS RealTime-Glo MT Cell Viability Assay in HEK293 cells - 40 hour (AID 1224874); settings: RealTime-Glo luminescence; max response: active compounds read low; note: nearly all actives have a fitted effect of over 50% in size; note: potency is the fitted concentration of half-maximal effect
Method in brief: (§5)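 Real-time viability in HEK293: signal arises when living cells convert a prosubstrate for NanoLuc in the medium, so luminescence tracks viable cell number. Compound (23 nL, DMSO) added 5 h post-seeding; kinetic reads at 0–40 h, 37 C.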

[15] = A CellTox Green Cytotoxicity Assay to monitor cytotoxicity in HepG2 cells - 16 hour (AID 1224876); note: nearly all actives have a fitted effect of over 45% in size
Method in brief: (§6)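 Cells and non-lytic dye reagent are dispensed together (600 HepG2 cells/well) and incubated 5 h before DMSO compound transfer. Kinetic fluorescence is then recorded in the same wells during 40 h at 37 C.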

[16] = A CellTox Green Cytotoxicity Assay to monitor cytotoxicity in HepG2 cells - 24 hour (AID 1224878); note: nearly all actives have a fitted effect of over 45% in size
Method in brief: as §6

[17] = A CellTox Green Cytotoxicity Assay to monitor cytotoxicity in HepG2 cells - 40 hour (AID 1224879); note: nearly all actives have a fitted effect of over 40% in size
Method in brief: as §6

[18] = qHTS RealTime-Glo MT Cell Viability Assay in HEK293 cells - 0 hour (AID 1224880)
Method in brief: as §5

[19] = A CellTox Green Cytotoxicity Assay to monitor cytotoxicity in HEK293 cells - 32 hour (AID 1224881); note: nearly all actives have a fitted effect of over 40% in size
Method in brief: as §3

[20] = A CellTox Green Cytotoxicity Assay to monitor cytotoxicity in HepG2 cells - 0 hour (AID 1224882); note: nearly all actives have a fitted effect of over 35% in size
Method in brief: as §6
% is set by controls: 0 for no effect and ±100 for the full control effect.

Nc1ccc(Sc2ccc(N)cc2)cc1
inactive: outcome [1] | Potency [2] | Potency [3] | activity change, positive = activation [4] 9.92% | Potency [5] | Potency [6] | Potency [7] | Potency [8] | Potency [9] | Potency [10] | Potency [11] | Potency [12]

ClC1=C(Cl)[C@]2(Cl)[C@@H]3[C@@H](Cl)[C@@H](Cl)C[C@@H]3[C@@]1(Cl)C2(Cl)Cl
inactive: outcome [1] | Potency [2] | Potency [3] | activity change, positive = activation [4] 0.0857% | Potency [5] | Potency [6] | Potency [7] | Potency [13] | Potency [8] | Potency [9] | Potency [10] | max response [14] 15.9% | Potency [11] | Potency [15] | Potency [12] | Potency [16] | Potency [17] | Potency [18] | Potency [19] | Potency [20]

CC(C)(C)c1cc([N+](=O)[O-])cc(C(C)(C)C)c1O
inactive: outcome [1] | activity change, positive = activation [4] -56.9% | Potency [5] | Potency [7] | Potency [13] | Potency [11] | Potency [15] | Potency [12] | Potency [18] | Potency [19] | Potency [20]
active: Potency [2] 50.5 µM | Potency [3] 2.73 µM | Potency [6] 6.92 µM | Potency [14] 6.92 µM

ClC1=C(Cl)[C@]2(Cl)[C@@H]3[C@@H](Cl)[C@H](Cl)C[C@@H]3[C@@]1(Cl)C2(Cl)Cl
inactive: outcome [1] | Potency [2] | Potency [3] | activity change, positive = activation [4] -5.06% | Potency [5] | Potency [6] | Potency [13] | Potency [9] | Potency [10] | Potency [15] | Potency [12] | Potency [16] | Potency [17] | Potency [18] | Potency [20]

ClCCN1CCOCC1
inactive: outcome [1] | Potency [2] | Potency [3] | activity change, positive = activation [4] -2.74% | Potency [5] | Potency [6] | Potency [7] | Potency [13] | Potency [8] | Potency [9] | Potency [10] | max response [14] -16.3% | Potency [11] | Potency [15] | Potency [12] | Potency [16] | Potency [17] | Potency [18] | Potency [19] | Potency [20]

Cc1ccc(C(=O)Cl)cc1
inactive: outcome [1] | Potency [2] | Potency [3] | activity change, positive = activation [4] 7.48% | Potency [5] | Potency [6] | Potency [7] | Potency [13] | Potency [8] | Potency [9] | Potency [10] | max response [14] -5.57% | Potency [11] | Potency [15] | Potency [12] | Potency [16] | Potency [17] | Potency [18] | Potency [19] | Potency [20]

CC(C)(COCC1CO1)COCC1CO1 (stereo not given)
inactive: outcome [1] | Potency [2] | Potency [3] | activity change, positive = activation [4] -8.81% | Potency [5] | Potency [6] | Potency [7] | Potency [13] | Potency [8] | Potency [9] | Potency [10] | Potency [11] | Potency [15] | Potency [12] | Potency [16] | Potency [17] | Potency [18] | Potency [19]
